The list is a sample of the results.
aSyn 5UTR act: Activators via SNCA 5'UTR binding, MLPCN | actives 7.1% (n = 300,000) | activity score, % (tested at 7.5 µM), hits read low | alpha-synuclein 5'UTR reporter, activators screen; in the data active = activity score below about -60%
Active calls of the source: *.

SMILES	aSyn 5UTR act
Oc1ccc(N=Cc2ccc(OCc3ccccc3)cc2)cc1	-92*
Cc1ccc(C(=O)N2CCN(S(=O)(=O)c3ccccc3[N+](=O)[O-])C2)cc1	-65*
N#C/C(=C(/O)c1ccco1)c1nc2ccccc2s1	-128*
CN(C)C(=O)c1cc(-c2ccccc2)no1	-80*
N/C(=N\OC(=O)c1ccc(Cl)cc1Cl)c1cccnc1	-70*
CN(C)CCNc1ncnc2c1sc1nc(N3CCOCC3)c3c(c12)CC(C)(C)SC3	72
COc1cc2nc(Nc3ccc(F)cc3)nc(N)c2cc1OC	-131*
CC(=O)c1ccc(OCc2cc(C(=O)N3CCOCC3)no2)cc1	-154*
O=C(Nc1nc2nccc(-c3ccccc3)n2n1)c1ccccc1	-83*
C=CCn1c(N)c(C(=O)Nc2ccccc2)c2nc3ccccc3nc21	60
CCOC(=O)c1cc2c(C)n(-c3ccc(C)cc3)c(C)c2ccc1=O	-64*
Cc1cc(-c2ccc(N3CCOCC3)cc2)nc2ccccc12	-307*
COc1ccc2c(C)cc(SCC(=O)Nc3nsc(-c4ccc(C)cc4)n3)nc2c1	-82*
O=C(COc1ccc(Br)cc1)N1CCc2ccccc21	-100*
CC(C)(C)C(=O)Nc1ccc(-c2csnn2)cc1	-74*
CCS(=O)(=O)N1Cc2ccccc2CC1C(=O)Nc1nccs1 (stereo not given)	-167*
O=C(NCCOc1ccccc1)c1ccccc1Cl	-75*
C=CCOn1c(=O)c(-c2cc3ccccc3o2)[n+]([O-])c2ccccc21	-144*
CC(C)(C)c1cc[n+](C2=C([O-])c3ccccc3C(=O)/C2=N\S(=O)(=O)c2cccs2)cc1	69
c1ccc2c(c1)NC1(CCCCC1)n1c-2nc2ccccc21	-126*
O=C(Nc1cccc(/C=C/c2nc3ccccc3c(=O)[nH]2)c1)c1ccccc1Cl	-132*
CCOc1ccc(-c2nnc(SCC(=O)N3CCOCC3)o2)cc1	-113*
Cc1ccc2nc(N3C(=O)C(O)=C(C(=O)c4ccco4)C3c3cccs3)sc2c1 (stereo not given)	-187*
CCCc1nc2oc3c(NCc4ccccn4)ncnc3c2c2c1COC(C)(C)C2	53
CCN(C(=O)c1cc2c(=O)n3ccccc3nc2n1C)C1CCCCC1	-75*
SMILES	aSyn 5UTR act
Cc1ccc2oc(Nc3nc(C)cc(C)n3)nc2c1	-163*
COCCCNC(=S)N/N=C/c1ccc(N(C)C)cc1	-112*
Cc1cc(N(C)/N=C/c2ccccc2)nc(-c2ccccc2O)n1	-119*
CC(C)CC(=O)Nc1ccc(C(=O)Nc2cccc(O)c2)cc1	-151*
N/C(=N\OCc1ccc([N+](=O)[O-])cc1)c1ccccn1	112
CCOc1ccccc1N1CCN(C(=O)c2cn(CC3CCCCC3)nn2)CC1	-84*
CC(=O)c1ccc(Oc2ccc(C(C)=O)cc2)cc1	-96*
Cc1ccc(-c2csc(NC(=O)c3ccc(-c4ccccc4)cc3)n2)o1	-122*
O=C(Nc1nc(-c2ccc(Cl)s2)cs1)c1ccco1	-203*
O=C(O)CCSc1ncnc2sc(-c3ccccc3)cc12	88
N#CC1=C(SCC(=O)Nc2ccccc2)NC(=O)CC1c1ccc(O)cc1 (stereo not given)	-128*
COc1ccc(OC)c(Nc2nc(-c3sc(NC(=O)CC(C)C)nc3C)cs2)c1	58
CC1CCC(C(C)C)C(=O)/C1=C/c1ccc(N)cc1 (stereo not given)	-173*
O=C(NC(=S)NNC(=O)c1cnccn1)c1ccc(Cl)cc1	61
O=C(NC(=S)Nc1ncc(Br)cc1Br)c1ccccc1	-153*
O=C(Nc1ccc(F)cc1)c1ccc(NC(=O)C2CCCO2)cc1 (stereo not given)	-128*
O=C(CNCc1ccc(Cl)cc1)Nc1ccc2c(c1)OCCO2	-99*
O=C(NC1=NCCS1)c1ccc(C(F)(F)F)cc1	-123*
COc1ccc(S(=O)(=O)N2Cc3ccccc3CC2C(=O)Nc2nccs2)cc1OC (stereo not given)	-149*
COc1ccc(/C(C)=N/Nc2ccc(C(=O)O)cc2)c(OC)c1	-140*
Cc1ccc(NC(=O)NCC2CC2(Cl)Cl)cc1 (stereo not given)	-165*
Cc1c(/C=C/C(=O)c2ccccc2)cnn1C	-123*
COc1cc(C2=NOC(C(=O)NCc3ccc(F)cc3)C2)cc(OC)c1OC (stereo not given)	77
CCc1ccc(/C=C2\SC(=S)N(CCCC(=O)Nc3ccc(C(=O)O)cc3)C2=O)cc1	109
Cc1ccc2oc(C(=O)N3CCCCCC3)c(C)c2c1	-78*
SMILES	aSyn 5UTR act
CCC(=O)Nc1ccc(NC(=O)c2cc3ccccc3o2)c(OC)c1	-134*
CC1CCCC/C1=N\NC(=S)Nc1ccccc1 (stereo not given)	-132*
O=c1oc2ccccc2cc1-c1nc(-c2cccs2)cs1	-133*
COc1ccc(N2CCN(c3cnc4ccccc4n3)CC2)cc1	-101*
COc1cc(C(=O)O/N=C(\N)Cc2ccc([N+](=O)[O-])cc2)cc(OC)c1OC	81
COc1ccc(-c2csc(Nc3cccnc3)n2)cc1	-180*
Cc1coc2c1C(=O)C(=O)c1c-2ccc2c1CCCC2(C)C	63
COc1ccc2cc(C3CC(c4cccs4)=NN3S(C)(=O)=O)c(Cl)nc2c1 (stereo not given)	-62*
Cc1ccc(O)c(C2=NNC(c3ccc(Cl)cc3)C2)c1 (stereo not given)	-128*
COc1ccc2c(c1)C(=O)/C(=C/C=C/c1ccccc1)CC2	-115*
COc1ccc(CC(=O)c2ccc(OC3OC(CO)C(O)C(O)C3O)cc2O)cc1 (stereo not given)	-69*
COc1cccc(/C=N/NC(=O)N/N=C/c2cccc(OC)c2O)c1O	53
Cc1cc(NC(=O)Nc2ccc(Cl)cc2)no1	-110*
Cc1ccc(NC(=S)NC(=O)c2ccc(F)cc2)cc1S(=O)(=O)Nc1cccc(Cl)c1	81
Cc1cccc(/C=C\c2nc3ccccc3c(=O)[nH]2)c1	-74*
COc1ccc(/C=C/C(=O)Nc2ccccc2)cc1OC	-140*
CCOC(=O)c1cnc2c(-c3cccc(Br)c3)cnn2c1C	-127*
CCCNC(=O)Cn1nc([N+](=O)[O-])c([N+](=O)[O-])c1C	-77*
O=C(N/N=C/c1ccccc1F)NC1CCCCC1	-130*
Cc1cc(C)nc(Nc2ccc(C(=O)O)cc2)n1	-157*
COC(=O)c1sc(NC(=O)CSc2nnnn2C)nc1C	-73*
Cc1c(/C=C/C(=O)c2cccs2)cnn1C	-125*
Cc1ccc2nc(NC(=O)c3ccc(Br)o3)sc2c1	-82*
C/C(=N\NC(=O)COc1ccccc1[N+](=O)[O-])c1cccs1	-146*
Cc1cccc(/C(N)=N/OC(=O)C23CC4CC(CC(C4)C2)C3)c1	-114*
SMILES	aSyn 5UTR act
Cc1cccc(N2CCN(C(=S)Nc3ccc4nc(N5CCN(C)CC5)cc(C)c4c3)CC2)c1C	95
CN(C)S(=O)(=O)Oc1ccc(C(=O)Nc2cccc(Cl)c2)cc1	-244*
O=C(NC1CCCCCCC1)c1ccccc1O	-175*
CCOC(=O)CN1C(=O)S/C(=C/c2cc(C)n(-c3ccccn3)c2C)C1=O	-150*
COc1ccc(/C=C/C(=O)Nc2ccccc2C(=O)N2CCCC2)cc1	-86*
CCN(C(=O)c1cc2c(=O)[nH]c3ccc(C)cc3c2s1)c1cccc(C)c1	-217*
Cc1cc(=O)oc2cc(NC(=O)c3cc4ccccc4o3)ccc12	-94*

Bioassay records deposited in PubChem BioAssay by Broad Institute.
